Source: PubChem (National Center for Advancing Translational Sciences (NCATS))
ASM inhibitor: Inhibitors of Secretory Acid Sphingomyelinase (S-ASM): qHTS; 340,000 compounds, 0.006% hits; Potency, µM (titrated, usually from 57.5 µM), without a hit: top-dose activity change, negative = inhibition, most hits filed as inhibitors; Sphingomyelin phosphodiesterase (Homo sapiens), P17405; placental ASM, HMU-PC fluorogenic substrate, 60 min; note: potency is the fitted concentration of half-maximal effect
Target sequence (P17405 47-631 limits assumed): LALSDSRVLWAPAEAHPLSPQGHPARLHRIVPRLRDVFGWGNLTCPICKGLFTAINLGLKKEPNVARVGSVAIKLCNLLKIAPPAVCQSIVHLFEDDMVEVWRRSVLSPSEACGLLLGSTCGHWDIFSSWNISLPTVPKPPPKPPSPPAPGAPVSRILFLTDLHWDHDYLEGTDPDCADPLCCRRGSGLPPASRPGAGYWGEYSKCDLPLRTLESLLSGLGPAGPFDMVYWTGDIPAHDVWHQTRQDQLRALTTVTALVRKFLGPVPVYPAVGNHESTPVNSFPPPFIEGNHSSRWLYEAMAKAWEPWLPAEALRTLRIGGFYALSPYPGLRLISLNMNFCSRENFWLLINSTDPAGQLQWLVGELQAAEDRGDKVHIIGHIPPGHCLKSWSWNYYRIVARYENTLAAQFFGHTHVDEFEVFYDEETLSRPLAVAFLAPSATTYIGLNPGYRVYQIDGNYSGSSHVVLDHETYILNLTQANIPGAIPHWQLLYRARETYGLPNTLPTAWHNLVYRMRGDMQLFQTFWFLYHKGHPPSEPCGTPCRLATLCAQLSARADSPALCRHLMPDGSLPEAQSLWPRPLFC
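Fluorescence read-out (Ex 386 nm, Em 447 nm) after stopping the reaction at pH 10. Enzyme: ASM from human placenta; substrate HMU-PC0, 9 uM final; 60 min, 37 °C. Compound preincubation 10 min, ambient temperature.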
MCF10A rerep: A quantitative high throughput screen for small molecules that induce DNA re-replication in MCF 10a normal breast cells; MCF 10A DNA re-replication, Hoechst nuclear intensity, 48 h; Potency, µM (doses to about 46.1 µM), inactives show top-dose activity, positive = re-replication, actives largely listed as activators; 350,000 compounds, 2.9% hits; note: potency is the fitted concentration of half-maximal effect; % of control where 0% means no effect; nearly all actives have a fitted effect of over 50% in size
Giardia kill: Small Molecules that selectively kill Giardia lamblia: qHTS. Giardia lamblia trophozoite viability. activity change, % at 7.66 µM, hits read low. 340,000 compounds, 0.15% hits; in the data active = activity change below about -80%; inconclusive = between about -30% and that limit;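 note: parasites exposed to compound for two days anaerobically before the ATP read; % is set by controls: 0 for no effect and ±100 for the full control effect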
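Giardia lamblia trophozoites (100 cells/well) were incubated with compounds for 48 h at 37 deg C under anaerobic conditions. Viability was read as ATP content by one-step luminescence after 15-30 min at room temperature.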
KB-V1 MDR tox: qHTS assay for MDR1-selective chemotherapeutics: Primary screen using the drug-selected MDR subline cells KB-V1; KB-V1 MDR cells viability, CellTiter-Glo, 72 h; Potency, µM (highest dose often 46.1 µM), usual class: cytotoxic; 400,000 compounds, 3.4% hits; AID 1347076, 2019; note: potency is the fitted concentration of half-maximal effect; % is set by controls: 0 for no effect and ±100 for the full control effect; nearly all actives have a fitted effect of over 60% in size
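In this primary screen, KB-V1 cells overexpressing P-gp are incubated with library compounds (lowest to highest concentration) for 72 h at 37 degrees C before a luminescent ATP viability read.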
SW480 rereplic: A quantitative high throughput screen for small molecules that induce DNA re-replication in SW480 colon adenocarcinoma cells | AID 624297, 2012 | Potency, µM (highest dose often 46.1 µM), for inactives: at the highest dose re-replication activation, hits mostly activators | 340,000 compounds, 1.8% hits | SW480 DNA re-replication, Hoechst DNA content imaging, 48 h; note: potency is the fitted concentration of half-maximal effect; % of control where 0% means no effect; nearly all actives have a fitted effect of over 55% in size
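Image-based DNA-content assay: after two days of treatment, nuclei were labelled with the DNA dye Hoechst and imaged, and hits were compounds raising the count of nuclei showing high fluorescence intensity.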
KB-3-1 tox: qHTS assay for MDR1-selective chemotherapeutics: Primary screen using the parental adenocarcinoma cell KB-3-1; KB-3-1 viability, CellTiter-Glo ATP luminescence, 72 h; Potency, µM (doses to about 46.1 µM), actives largely listed as cytotoxic; 400,000 compounds, 1.4% hits; note: potency is the fitted concentration of half-maximal effect; % is set by controls: 0 for no effect and ±100 for the full control effect; nearly all actives have a fitted effect of over 60% in size
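Multi-concentration cytotoxicity screen in KB-3-1 cells grown in DMEM lacking phenol red with 10% FBS. After 72 h at 37 °C with compound, ATP-dependent luminescence was recorded.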
* hit, by the source's call; i = inactive; ? = inconclusive; · = no result given. This is a sample that favours compounds with a hit; in the whole collection about 6.9% have one here. Unless noted, calls come from the whole dose curve; as a rule, active = well fitted curve in the direction sought with a large enough effect; inconclusive = small, poorly fitted or top-dose-only effect, or another doubt; inactive = no such curve, though single readings can be large; an effect the other way counts as inactive or inconclusive.

SMILES | ASM inhibitor | MCF10A rerep | Giardia kill | KB-V1 MDR tox | SW480 rereplic | KB-3-1 tox
CN(C)/C=N/c1c(C#N)cnn1-c1ccccc1 | 2% | ? | 15 | i | -7% | i
CCOc1ccc(S(=O)(=O)NCc2ccccn2)cc1NC(=O)c1ccccc1 | 2% | ? | 10 | 6.5µM* | ? | 2.3µM*
Cc1ccc(S(=O)(=O)c2nnn3c2nc(Nc2ccc(C(C)C)cc2)c2sccc23)cc1C | · | · | · | i | · | i
CCn1cnc2c1c(=O)n(Cc1cccc(Br)c1)c(=O)n2Cc1ccccc1 | -2% | 13% | 1 | 18µM* | 3% | ?
O=C(Nc1ccc(S(=O)(=O)N2CCCC2)cc1)c1ccccc1 | 0% | 3% | 0 | ? | -152% | i
CCOC(=O)c1sc(Nc2nc(C)cc(C)n2)nc1C | -7% | ? | -18 | 9.2µM* | ? | ?
OC(c1cccc(Cl)c1)c1ncc(-c2ccc(C(F)(F)F)cc2)[nH]1 (configuration not stated) | · | · | · | i | · | i
Cc1cccc(C)c1NC(=O)CN1C(=O)c2ccccc2Sc2ncccc21 | · | · | · | i | · | i
COc1cccc(/C=N/NC(=O)c2[nH]nc3c2CCc2ccccc2-3)c1 | -17% | ? | 1 | ? | ? | 10µM*
CCS(=O)(=O)c1ccc2oc(SCC(=O)NC34CC5CC(CC(C5)C3)C4)nc2c1 | -7% | 3% | -1 | 15µM* | -4% | i
CC(=O)c1ccc(NC(=O)c2ccc(-c3ccc(Cl)cc3)o2)cc1 | · | · | · | i | · | ?
COc1ccccc1Cn1cc(C(=O)c2ccc(C)cc2)c(=O)c2cc(F)cc(F)c21 | · | · | · | i | · | i
CCN(CC)S(=O)(=O)c1ccc(C(=O)NCCc2cc3c(OC)ccc(OC)c3[nH]c2=O)cc1 | -1% | ? | 17 | 7.3µM* | 0% | i
COc1ccc(S(=O)(=O)N2c3ccc(Cl)cc3[C@](O)(c3ccccc3Cl)[C@@H]2C(=O)N2CCC[C@H]2C(N)=O)cc1OC | · | 0% | · | · | -1% | ·
Cc1ccc(Oc2ccc(S(=O)(=O)N3CCOCC3)cc2C(N)=O)c(-n2nc3ccccc3n2)c1 | 0% | 4.6µM* | -27 | 18µM* | 5.2µM* | 6.5µM*
CCOC(=O)C/C(=N\Nc1ncnc2ccccc12)c1ccccc1 | -6% | 28% | -20 | 16µM* | -4% | i
O=C(OCC(=O)C12CC3CC(CC(C3)C1)C2)c1cnccn1 | -2% | 11% | 2 | i | -3% | i
Cc1ccc(OCC(O)Cn2c(=N)n(CCN3CCOCC3)c3ccccc32)cc1 (configuration not stated) | 0% | 13% | 3 | i | -1% | i
N#C/C(C(=O)NCc1ccco1)=C1/SC=C(c2ccccc2)N1c1ccccc1 | 4% | ? | -6 | i | 29µM* | i
CCc1cccc(NC(=O)COC(=O)c2ccccc2OCc2ccccc2Br)c1 | · | · | · | i | · | i
COc1ccccc1-c1cnc(C(O)c2cc(Cl)cc(Cl)c2)[nH]1 (configuration not stated) | · | · | · | i | · | i
CN1CCN(c2nc(-c3ccc(Br)cc3)nnc2-c2ccccc2)CC1 | -1% | ? | -5 | 26µM* | 0% | i
Cc1ccc(NNC(=O)c2cc(C(C)(C)C)nn2Cc2ccccc2)cc1 | -4% | ? | 6 | i | -10% | 12µM*
Cc1ccnc2c1ccc1ccccc12 | -2% | 5% | -16 | i | -11% | i
